Measurements reported in PubChem BioAssay (NCATS).
Results filed as inconclusive are left out. Calls of active or inactive are those of the source. The call rests on the fitted dose curve; in most records, active means well fitted curve in the direction sought with a large enough effect; inconclusive means small, poorly fitted or top-dose-only effect, or another doubt; inactive means no such curve, though single readings can be large; an effect the other way counts as inactive or inconclusive.

How the values were obtained:
[1] = qHTS of pediatric cancer cell lines to identify multiple opportunities for drug repurposing: Primary screen for DAOY cells (AID 1347090); further: nearly all actives have a fitted effect of over 55% in size
In short: (§1)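 Eight- or eleven-point concentration series, 48 h treatment at 37 degrees C in growth media; readout CellTiter-Glo luminescence. Potency and efficacy were taken from the concentration-response curves.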

[2] = qHTS of pediatric cancer cell lines to identify multiple opportunities for drug repurposing: Primary screen for SJ-GBM2 cells (AID 1347091)
In short: as §1

[3] = qHTS of pediatric cancer cell lines to identify multiple opportunities for drug repurposing: Primary screen for A673 cells (AID 1347092); further: nearly all actives have a fitted effect of over 45% in size
In short: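 Cell viability of A673 measured by CellTiter-Glo ATP luminescence after 48 hours compound exposure. Dilution series spanned 0.78 nM to 46 µM (MIPE, 11-point) or 0.59 nM to 46 µM (NPC, 8-point); bortezomib 2.3 uM positive control.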

[4] = qHTS of pediatric cancer cell lines to identify multiple opportunities for drug repurposing: Primary screen for SK-N-MC cells (AID 1347093)
In short: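 Metabolically active cells were quantified by ATP-dependent luminescence (CellTiter-Glo, 15 min at room temperature) following 48 h treatment. Cells had been plated at 500-1,000 per well and settled for 5 h beforehand.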

[5] = qHTS of pediatric cancer cell lines to identify multiple opportunities for drug repurposing: Primary screen for BT-37 cells (AID 1347094)
In short: (§2)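 Cells plated at 500-1,000/well in growth medium, compounds added after 5 h. MIPE tested at 11 points (from 0.78 nM), NPC at 8 points (from 0.59 nM). CellTiter-Glo luminescence after 48 h; concentration-response curves from primary screen.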

[6] = qHTS of pediatric cancer cell lines to identify multiple opportunities for drug repurposing: Primary screen for NB-EBc1 cells (AID 1347095)
In short: as §2

[7] = qHTS of pediatric cancer cell lines to identify multiple opportunities for drug repurposing: Primary screen for Saos-2 cells (AID 1347097); further: nearly all actives have a fitted effect of over 40% in size
In short: as §2

[8] = qHTS of pediatric cancer cell lines to identify multiple opportunities for drug repurposing: Primary screen for SK-N-SH cells (AID 1347098); further: nearly all actives have a fitted effect of over 65% in size
In short: (§3)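 Cells (500-1,000/well) rested 5 h, then received compounds for 48 h; metabolically active cells were measured by CellTiter-Glo luminescence. Final concentrations spanned up to 46 µM (MIPE, 11-point) or 0.59 nM-46 µM (NPC, 8-point) in primary screens, 11-point in follow-ups.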

[9] = qHTS of pediatric cancer cell lines to identify multiple opportunities for drug repurposing: Primary screen for NB1643 cells (AID 1347099); further: nearly all actives have a fitted effect of over 50% in size
In short: as §2

[10] = qHTS of pediatric cancer cell lines to identify multiple opportunities for drug repurposing: Primary screen for LAN-5 cells (AID 1347100)
In short: (§4)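 Cells (500-1,000/well) in growth media were settled 5 h at 37 degrees C, then given compounds for 48 h. Viability was read as CellTiter-Glo luminescence. Primary runs used MIPE at 11 points (0.78 nM-46 µM) and NPC at 8 points (0.59 nM-46 µM); follow-ups used 11 points.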

[11] = qHTS of pediatric cancer cell lines to identify multiple opportunities for drug repurposing: Primary screen for BT-12 cells (AID 1347101); further: nearly all actives have a fitted effect of over 25% in size
In short: as §3

[12] = qHTS of pediatric cancer cell lines to identify multiple opportunities for drug repurposing: Primary screen for Rh18 cells (AID 1347102); further: nearly all actives have a fitted effect of over 65% in size
In short: as §4

[13] = qHTS of pediatric cancer cell lines to identify multiple opportunities for drug repurposing: Primary screen for OHS-50 cells (AID 1347103); further: nearly all actives have a fitted effect of over 40% in size
In short: as §3

[14] = qHTS of pediatric cancer cell lines to identify multiple opportunities for drug repurposing: Primary screen for RD cells (AID 1347104); further: nearly all actives have a fitted effect of over 55% in size
In short: as §2

[15] = qHTS of pediatric cancer cell lines to identify multiple opportunities for drug repurposing: Primary screen for U-2 OS cells (AID 1347096); further: nearly all actives have a fitted effect of over 50% in size
In short: as §4

[16] = qHTS of pediatric cancer cell lines to identify multiple opportunities for drug repurposing: Primary screen for MG 63 (6-TG R) cells (AID 1347105); further: nearly all actives have a fitted effect of over 50% in size
In short: as §2

[17] = qHTS of pediatric cancer cell lines to identify multiple opportunities for drug repurposing: Primary screen for control Hh wild type fibroblast cells (AID 1347106); further: nearly all actives have a fitted effect of over 55% in size
In short: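 Viability after 48 h compound treatment at 37C, 500-1,000 cells/well, read as ATP luminescence with CellTiter-Glo. Primary screens used 11-point (MIPE, 0.78 nM-46 µM) or 8-point (NPC, 0.59 nM-46 µM) final concentrations; follow-up screens used 11-point dilutions.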

[18] = qHTS of pediatric cancer cell lines to identify multiple opportunities for drug repurposing: Primary screen for TC32 cells (AID 1347089); further: nearly all actives have a fitted effect of over 60% in size
In short: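 Luminescent ATP read-out (CellTiter-Glo) of metabolically active TC32 cells after 48 h exposure. Concentration-response curves came from 11-point (MIPE, 0.78 nM–46 µM) or 8-point (NPC, 0.59 nM–46 µM) primary titrations; follow-up used 11 points.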
Potency means the concentration at half of the fitted maximal effect.

## COc1cc2nccc(Oc3ccc(NC(=O)C4(C(=O)Nc5ccc(F)cc5)CC4)cc3)c2cc1OC
[1]
  Potency: 14800 nM (active)
[2]
  Potency: 23.5 nM (active)
[3]
  Potency: 1480 nM (active)
[4]
  Potency: 1660 nM (active)
[5]
  Potency: 1720 nM (active)
[6]
  Potency: 743 nM (active)
[7]
  Potency: 18700 nM (active)
[8]
  Potency: 3410 nM (active)
[9]
  Potency: 9350 nM (active)
[10]
  Potency: 1480 nM (active)
[11]
  Potency: 15300 nM (active)
[12]
  Potency: 10500 nM (active)
[13]
  Potency: 27300 nM (active)
[14]
  Potency: 16600 nM (active)

## O=C(Nc1cc(C(F)(F)F)cc(C(F)(F)F)c1)c1cc(Cl)ccc1O
[1]
  Potency: 590 nM (active)
[2]
  Potency: 235 nM (active)
[3]
  Potency: 4690 nM (active)
[4]
  Potency: 469 nM (active)
[5]
  Potency: 968 nM (active)
[6]
  Potency: 296 nM (active)
[15]
  Potency: 4690 nM (active)
[7]
  Potency: 2640 nM (active)
[8]
  Potency: 2410 nM (active)
[9]
  Potency: 372 nM (active)
[10]
  Potency: 332 nM (active)
[11]
  Potency: 1720 nM (active)
[12]
  Potency: 4180 nM (active)
[13]
  Potency: 432 nM (active)
[14]
  Potency: 662 nM (active)
[16]
  Potency: 743 nM (active)
[17]
  Potency: inactive

## Cc1nc2ccc(CN(C)c3ccc(C(=O)N[C@@H](CCC(=O)O)C(=O)O)s3)cc2c(=O)[nH]1
[18]
  Potency: 131 nM (active)
[3]
  Potency: 59 nM (active)
[4]
  Potency: 10.5 nM (active)
[6]
  Potency: 42.2 nM (active)
[9]
  Potency: inactive
[12]
  Potency: inactive
[17]
  Potency: inactive

## CCC(=C(c1ccccc1)c1ccc(OCCN(C)C)cc1)c1ccccc1
[18]
  Potency: inactive
[7]
  Potency: 18700 nM (active)
[12]
  Potency: inactive
[13]
  Potency: 21700 nM (active)
[16]
  Potency: inactive
[17]
  Potency: inactive

## Cc1coc2c1C(=O)C(=O)c1c-2ccc2c1CCCC2(C)C
[18]
  Potency: inactive
[4]
  Potency: 8330 nM (active)
[5]
  Potency: 21700 nM (active)
[6]
  Potency: 8330 nM (active)
[15]
  Potency: inactive
[7]
  Potency: 1660 nM (active)
[8]
  Potency: inactive
[11]
  Potency: 21700 nM (active)
[12]
  Potency: 20900 nM (active)
[16]
  Potency: inactive
[17]
  Potency: inactive

## CCn1cc(-c2ccnc3[nH]c(-c4cccc(CN(C)C)c4)cc23)c(-c2ccc(NC(=O)N(C)C)cc2)n1
[18]
  Potency: 104 nM (active)
[3]
  Potency: 4690 nM (active)
[4]
  Potency: 46.9 nM (active)
[5]
  Potency: 19300 nM (active)
[6]
  Potency: 469 nM (active)
[15]
  Potency: 18700 nM (active)
[7]
  Potency: 3720 nM (active)
[8]
  Potency: 3040 nM (active)
[9]
  Potency: 3320 nM (active)
[10]
  Potency: 26.4 nM (active)
[12]
  Potency: 16600 nM (active)
[13]
  Potency: 3850 nM (active)
[14]
  Potency: 10500 nM (active)
[16]
  Potency: 4690 nM (active)
[17]
  Potency: 20900 nM (active)

## CC1(C)O[C@@H]2C[C@@H]3[C@H]4C[C@@H](F)C5=CC(=O)C=C[C@]5(C)[C@@]4(F)[C@@H](O)C[C@]3(C)[C@]2(C(=O)CO)O1
[18]
  Potency: inactive
[4]
  Potency: 9350 nM (active)
[5]
  Potency: inactive
[6]
  Potency: inactive
[15]
  Potency: inactive
[7]
  Potency: inactive
[8]
  Potency: inactive
[10]
  Potency: inactive
[11]
  Potency: inactive
[13]
  Potency: inactive
[16]
  Potency: inactive
[17]
  Potency: inactive

## CCN(CC)CCCCNc1ncc2cc(-c3cc(OC)cc(OC)c3)c(NC(=O)NC(C)(C)C)nc2n1
[18]
  Potency: inactive
[4]
  Potency: 23500 nM (active)
[5]
  Potency: 19300 nM (active)
[8]
  Potency: 6810 nM (active)
[9]
  Potency: inactive
[10]
  Potency: 18700 nM (active)
[11]
  Potency: 24300 nM (active)
[12]
  Potency: 13200 nM (active)
[13]
  Potency: 24300 nM (active)
[14]
  Potency: 16600 nM (active)
[16]
  Potency: inactive
[17]
  Potency: 29600 nM (active)

## CC1(C)CC(=O)c2c(C(F)(F)F)nn(-c3ccc(C(N)=O)c(NC4CCC(OC(=O)CN)CC4)c3)c2C1 (stereo not drawn)
[18]
  Potency: 739 nM (active)
[3]
  Potency: 235 nM (active)
[4]
  Potency: 166 nM (active)
[6]
  Potency: 296 nM (active)
[7]
  Potency: 264 nM (active)
[8]
  Potency: 482 nM (active)
[9]
  Potency: 235 nM (active)
[10]
  Potency: 187 nM (active)
[12]
  Potency: 418 nM (active)
[13]
  Potency: 306 nM (active)
[14]
  Potency: 187 nM (active)

## CCN1CCN(Cc2ccc(-c3cc4c(N[C@H](C)c5ccccc5)ncnc4[nH]3)cc2)CC1
[18]
  Potency: 117 nM (active)
[3]
  Potency: 1 nM (active)
[4]
  Potency: 1 nM (active)
[5]
  Potency: 153 nM (active)
[6]
  Potency: 46.9 nM (active)
[7]
  Potency: 209 nM (active)
[8]
  Potency: 21500 nM (active)
[10]
  Potency: 14.8 nM (active)
[11]
  Potency: 769 nM (active)
[12]
  Potency: 5900 nM (active)
[13]
  Potency: 153 nM (active)
[14]
  Potency: 7.4 nM (active)
[17]
  Potency: inactive

## CC(=O)Nc1sc2c(c1-c1nc3ccccc3s1)CNC2
[18]
  Potency: inactive
[5]
  Potency: 15300 nM (active)
[6]
  Potency: 2350 nM (active)
[15]
  Potency: inactive
[8]
  Potency: 1210 nM (active)
[9]
  Potency: 5260 nM (active)
[10]
  Potency: 10500 nM (active)
[13]
  Potency: 24300 nM (active)
[16]
  Potency: inactive
[17]
  Potency: inactive
